A selection: hits, their analogues and other compounds. The true share with any hit is near 3.1%.
PLK1 PBD inh = inhibitors of human PLK1 polo-box domain binding. P53350. Plk1 PBD binding of FITC phosphopeptide, fluorescence polarization. Potency, µM, hits mostly inhibitors. actives 2.8% (n = 360,000). AID 720504; further: series mostly up to about 57 µM; nearly all actives have a fitted effect of over 65% in size
Target sequence (P53350 whole entry, looked up, the tested form may be a part): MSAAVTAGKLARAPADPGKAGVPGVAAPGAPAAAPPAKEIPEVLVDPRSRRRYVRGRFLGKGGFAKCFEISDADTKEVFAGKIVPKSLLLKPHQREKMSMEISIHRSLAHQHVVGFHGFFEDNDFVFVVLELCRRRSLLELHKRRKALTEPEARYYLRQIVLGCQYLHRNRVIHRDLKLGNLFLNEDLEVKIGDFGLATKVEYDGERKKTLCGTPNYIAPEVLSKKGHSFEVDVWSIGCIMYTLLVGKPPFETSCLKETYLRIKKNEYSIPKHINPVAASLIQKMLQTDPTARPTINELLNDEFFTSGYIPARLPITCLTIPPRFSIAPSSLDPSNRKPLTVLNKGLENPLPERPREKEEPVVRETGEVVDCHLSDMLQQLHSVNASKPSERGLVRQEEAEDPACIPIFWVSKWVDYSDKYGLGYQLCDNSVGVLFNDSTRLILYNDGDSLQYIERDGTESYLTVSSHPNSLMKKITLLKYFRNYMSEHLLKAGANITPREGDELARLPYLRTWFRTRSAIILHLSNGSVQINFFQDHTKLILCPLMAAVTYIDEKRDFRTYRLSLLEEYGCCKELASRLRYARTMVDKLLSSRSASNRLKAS
uPA generation = blocks generation of uPA at the cell surface | Potency, µM (highest dose often 38.3 µM), usual class: inhibitors | actives 0.31% (n = 330,000) | cell surface uPA generation assay, qHTS; active means well fitted inhibition curve with a large enough effect; inconclusive means small, poorly fitted or top-dose-only effect; inactive means no such curve, though single readings can be large or run the other way; tested in mouse RAW 264.7 cells; further: nearly all actives have a fitted effect of over 55% in size
PTAP TSG101 blk = blocks PTAP/TSG101 interaction to inhibit HIV-1 budding | Fluorescence polarization, FITC-PTAP peptide / Tsg101 binding | Potency, µM (titrated, usually from 115 µM), most hits filed as inhibitors | 340,000 tested, under 10 active | AID 493005; active means well fitted inhibition curve with a large enough effect in the main read-out, with a control signal flat, not every such curve was filed as active; inconclusive means small, poorly fitted or top-dose-only effect, or effect the other way, or a change in a side signal; inactive means no such curve, though single readings can be large or run the other way
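Fluorescence polarization binding of Tsg101 binding domain (10 uM final) to FITC-labeled PTAP peptide (50 nM final) in HEPES pH 7.5 buffer with NaCl, Tween 20, EDTA, TCEP. Compounds added before peptide; binding 20 min at RT.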
VDR inhibitor = inhibitors of human vitamin D receptor. actives 0.93% (n = 400,000). P11473. VDR-SRC2-3 peptide fluorescence polarization, 2 h. Potency, µM, actives largely listed as inhibitors
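After 23 nl compound addition and a short centrifugation, plates sat for 2 hours at ambient temperature; polarization of fluorescence then indicated loss of VDR binding to peptide SRC2-3.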
TSHR antag = antagonists of human thyroid stimulating hormone receptor; TSHR-expressing cells, TSH-stimulated cAMP HTRF, 2 h; hits give low values; actives 0.2% (n = 330,000); AID 504810; activity change, negative = inhibition, % at 11.5 µM; P16473;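 active means activity change below a set negative limit, meaning inhibition stronger than a set level, cut at about -70% in these data; inconclusive means activity change between two set negative limits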
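Inhibition of cAMP made by TSHR-expressing cells under TSH stimulation (4nM final, EC80; 2 h, 37 deg C) is quantified with a one-step lysis HTRF kit, anti-cAMP cryptate versus cAMP-d2.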
Each line names hits and unclear results; the compound was inactive in the other large screens. Unless noted, the call rests on the fitted dose curve; in most records, active means well fitted curve in the direction sought with a large enough effect; inconclusive means small, poorly fitted or top-dose-only effect, or another doubt; inactive means no such curve, though single readings can be large; an effect the other way counts as inactive or inconclusive.

Cc1ccc(C(=O)Nc2nc(-c3ccccn3)cs2)cc1S(=O)(=O)N1CCOCC1	PLK1 PBD inh 7.52µM, uPA generation inconclusive, VDR inhibitor 79.4µM
CCc1ccccc1Nc1nc2cc(Cl)c(Cl)cc2nc1-n1nc(C)cc1C	none (no result: PLK1 PBD inh, uPA generation, PTAP TSG101 blk, TSHR antag)
CSc1ccc(C(=S)N2CCN(CCO)CC2)cc1	PLK1 PBD inh 26.7µM
O=C(Cn1nnc(-c2ccc(N3CCOCC3)cc2)n1)OC1CCCCC1	none
O=C(Oc1ccc(Br)cc1C(=S)N1CCCC1)c1ccccc1F	PLK1 PBD inh 26.7µM
Cc1ccc(S(=O)(=O)N2CCN(c3nc(-c4ccc(F)cc4)nc4cc(Cl)ccc34)CC2)cc1	none (no result: PLK1 PBD inh, uPA generation, PTAP TSG101 blk, TSHR antag)
Cc1ccc(S(=O)(=O)N2C[C@H]3C(=O)C[C@@H](c4ccc(Cl)cc4)N(S(=O)(=O)c4ccccc4C)[C@H]3C[C@H]2c2cccc(Cl)c2)cc1	none (no result: uPA generation, PTAP TSG101 blk, VDR inhibitor, TSHR antag)
S=C(Nc1ccc(Cl)cc1Cl)Nn1cnnc1	PLK1 PBD inh 6.7µM, VDR inhibitor inconclusive
CC(=O)Nc1ccc(NC(=O)c2ccc3c(c2)NC(=O)c2ccccc2S3)cc1	none (no result: PLK1 PBD inh, uPA generation, PTAP TSG101 blk, TSHR antag)
Cc1ccc(CN(Cc2cc3cc(C)ccc3[nH]c2=O)Cc2nnnn2Cc2ccccc2)cc1	none (no result: PLK1 PBD inh, uPA generation, PTAP TSG101 blk, TSHR antag)
Nc1cccc2c1C(=O)N(C(=O)c1cccc(S(=O)(=O)N3CCCC3)c1)C2=O	PLK1 PBD inh 4.2µM
Cc1cc(SCNC(=O)c2ccccc2)nc(C(C)C)n1	PLK1 PBD inh 23.8µM
O=C(Nc1nc2c(s1)CN(Cc1ccccc1)CC2)c1c(F)cccc1F	PLK1 PBD inh 21µM
CCOC(=O)c1c(C)[nH]c(C(=O)COC(=O)c2ccc(F)c(S(=O)(=O)N3CCOCC3)c2)c1C	PLK1 PBD inh 27µM
O=C(C=Cc1ccccc1O)c1ccccc1O	PLK1 PBD inh inconclusive, VDR inhibitor inconclusive (no result: TSHR antag)
CC(C)(C)CNC(=O)C1(C)CCN1C(=O)Cc1ccc(-c2ccccc2)cc1 (stereo not drawn)	none (no result: uPA generation, PTAP TSG101 blk, VDR inhibitor, TSHR antag)
CC(C1SC(=S)NC1=O)C1SC(=S)NC1=O (stereo not drawn)	PLK1 PBD inh 2.1µM (no result: uPA generation, PTAP TSG101 blk, VDR inhibitor, TSHR antag)
COc1ccc(Br)cc1CNC(=O)CN1CCSc2ccccc21	none (no result: PLK1 PBD inh, uPA generation, PTAP TSG101 blk, TSHR antag)
COc1ccc(CNc2cccc3[nH]c(C(F)(F)F)nc23)cc1	none
O=C(CCCn1nnc2ccccc2c1=O)N[C@H](C(=O)O)c1ccccc1	none
Cc1ccc(/C=N/n2c(C)nnc2C)o1	PLK1 PBD inh 21µM, VDR inhibitor inconclusive
CCn1c(=O)n(CC)c2cc(N3CCCC3)c(NC(=O)c3ccccc3F)cc21	PLK1 PBD inh 23.8µM
Cc1ccc(C)c(N2CCN(CCCNC(=O)c3cnn(-c4ccccc4Cl)c3C3CCN(C(=O)OC(C)(C)C)CC3)CC2)c1	none (no result: PLK1 PBD inh, uPA generation, PTAP TSG101 blk, TSHR antag)
Cn1c(CCC(=O)O)nc2cc(S(=O)(=O)N3CCCC3)ccc21	none
Cc1cccc(/C=C/C(=O)c2ccc(NC3=NCCCS3)cc2)c1	uPA generation inconclusive, VDR inhibitor 20µM
COc1ccc(/C=C/C(=O)c2ccc[nH]2)c(OC)c1OC	none
Cc1ccc(CNC(=O)c2cn(C)c(=O)c3c2c2ccccc2n3C)o1	none
C[C@@H](C(=O)N[C@@H](Cc1c[nH]c2ccccc12)C(=O)O)n1nnc2ccccc2c1=O	PLK1 PBD inh 30µM
CC(C)CC1NC(C(=O)O)Cc2c1[nH]c1ccccc21 (stereo not drawn)	none
CCC(CC)C1=NN2C(=N)/C(=C/c3ccc(OC(=O)c4ccco4)cc3)C(=O)N=C2S1	PLK1 PBD inh 29.9µM
CCOc1ccccc1NC(=O)CSc1nc2nc(-c3cccs3)cc(C(F)(F)F)c2c(=O)[nH]1	PLK1 PBD inh 21µM
COc1ccc(CCNCC(=O)Nc2ccccc2C(F)(F)F)cc1	PLK1 PBD inh 27µM
CCOc1ccc(C(=S)NC2CCCCC2)cc1	PLK1 PBD inh 26.7µM (no result: uPA generation)
COC(=O)CSc1nc(C)cc(C)n1	PLK1 PBD inh 7.5µM, VDR inhibitor inconclusive
COc1ccc(/C=C/C(=O)O)cc1	none
C/C(=N/Nc1ccc(C(=O)O)cc1)c1ccc2c(c1)Nc1ccccc1S2	PLK1 PBD inh 30µM (no result: TSHR antag)
CCOc1ccc(Br)cc1C1=NN(C(C)=O)C(c2ccc([N+](=O)[O-])s2)O1 (stereo not drawn)	uPA generation 6.3µM
COc1cc(-c2nnc3sc(Cc4ccc(Cl)cc4)nn23)cc(OC)c1OC	PLK1 PBD inh 24µM, uPA generation inconclusive, VDR inhibitor inconclusive (no result: TSHR antag)
